In general, AC50 refers to the concentration at which the activity in the assay is half-maximal.

The text below walks through data of PubChem BioAssay AID1851 (National Center for Advancing Translational Sciences (NCATS), 2009).

Where “and” joins values, the source holds several entries; their conditions need not be identical. Equal values may be shown once. The whole screen tested about 16,000 compounds, of which about 4,000 (25%) were called active. Another 26% or so got no clear call; they are omitted. The call rests on the fitted dose curve; in most records, active means well fitted curve in the direction sought with a large enough effect; inconclusive means small, poorly fitted or top-dose-only effect, or effect the other way; inactive means no such curve, though single readings can be large or run the other way. Only a sample is shown. Some structures have more than one record in an assay (separate samples or runs), and their calls can disagree. Square brackets hold non-standard residues; d marks the D form. Peptide text beside a SMILES is read from it. * marks the point of attachment. ξ: configuration not given here. Cbz = O=C(OCc1ccccc1)*; PhAc = O=C(Cc1ccccc1)*; OBn = c1ccc(CO*)cc1; ξP = O=C(O)C1CCCN1
On the % scale 0 is the no-effect control and ±100 the full control effect.

The experiment deals with Cytochrome P450 2C9 (Homo sapiens) (UniProt P11712). The experiment is described as follows: Cytochrome panel assay with activity outcomes. As to conditions: recombinant CYP, pro-luciferin dealkylation, luminescence, p450-cyp2c9; series mostly up to 57.1 µM; activity, negative = inhibition: at the top concentration.
Chain of Cytochrome P450 2C9 (Homo sapiens) (P11712 whole entry, looked up): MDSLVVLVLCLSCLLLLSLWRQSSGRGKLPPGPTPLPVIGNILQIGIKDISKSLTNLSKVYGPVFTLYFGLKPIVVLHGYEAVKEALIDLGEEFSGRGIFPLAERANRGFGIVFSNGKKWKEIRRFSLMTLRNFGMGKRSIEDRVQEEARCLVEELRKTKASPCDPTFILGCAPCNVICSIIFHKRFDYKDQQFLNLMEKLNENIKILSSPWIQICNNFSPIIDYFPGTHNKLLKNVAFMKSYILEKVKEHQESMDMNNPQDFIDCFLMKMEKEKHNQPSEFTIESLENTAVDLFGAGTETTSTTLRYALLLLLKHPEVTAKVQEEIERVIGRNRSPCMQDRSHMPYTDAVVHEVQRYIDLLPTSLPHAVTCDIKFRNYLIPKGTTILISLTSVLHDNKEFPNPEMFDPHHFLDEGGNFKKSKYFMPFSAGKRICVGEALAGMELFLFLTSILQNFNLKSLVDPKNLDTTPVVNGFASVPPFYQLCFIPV
In the case of `O=C(O)CC(c1ccccc1)n1cnnn1` (stereo unspecified), the “activity, negative = inhibition” value is -6.07% (inactive).

With `COc1ccc(CCNc2nc(-c3cccnc3)cs2)cc1OC`, the AC50 was 2.51 µM (active).

Take `Cc1c(CCO)c(=O)n(C)n1C(=O)c1ccc(F)cc1`: the “activity, negative = inhibition” value is 55% (inactive).

Regarding `O=C(Cc1ccc(Br)cc1)Nc1ccccc1Sc1ccccc1`, the AC50 is 2.82 µM (active).

On to `CCc1ccc(N(C(=O)c2ccoc2C)C(C(=O)NC2CCCC2)c2ccc(OC)cc2)cc1` (stereo unspecified), for which the AC50 is 28.2 µM (active).

Take `COC(=O)c1ccc(C(NC(=O)c2ccco2)[C@]2(C)C[C@H]2C2CCCCC2)cc1` (stereo partly specified): the half-maximal activity concentration (AC50) is 10 µM (active).

Turning to `CS(=O)(=O)c1cnc2c(-c3ccc(F)cc3)cnn2c1N`, the “activity, negative = inhibition” value was -18.8% (inactive).

`O=C(c1cccc(F)c1)N1CCC2(CCCN(Cc3nccs3)C2)CC1`: the “activity, negative = inhibition” value is -3.9% (inactive).

As to `O=C(Nc1cccc(C(F)(F)F)c1)c1ccc(Cn2cc(Br)cn2)o1`, the half-maximal activity concentration (AC50) is 8.91 µM (active).

For the compound `Cc1ccc(C)c(Cn2cnc3c(cnn3C(C)(C)C)c2=O)c1`, the concentration at half-maximal activity (AC50) is 8.91 µM (active).

Regarding `COc1ccc([C@@H]2CC(=O)c3c(O)cc(O)cc3O2)cc1O`, the half-maximal activity concentration (AC50) is 10 µM (active).

Take `CCCCNc1nc(SC)nc2nc[nH]c12`: the activity, negative = inhibition is -18.3% [at 11.4 µM] (inactive).

Regarding `Cc1cccn2c(=O)c3cc(C(=O)N4COCC4(C)C)n(C)c3nc12`, the “activity, negative = inhibition” value was 26.7% (inactive).

`c1ccc(-c2noc(CSc3nnnn3C3CCCCC3)n2)cc1`: the half-maximal activity concentration (AC50) is 3.55 µM (active).

In the case of `Cc1ccc(/C=C/C2=Cc3c(sc(NC(=O)CSc4n[nH]c(N)n4)c3C#N)C(C)(C)C2)o1`, the half-maximal activity concentration (AC50) was 2.82 µM (active).

Regarding `COc1ccc(NC(=O)CSc2nc(-c3ccc(C)cc3)cc(C(F)(F)F)c2C#N)cc1`, the concentration at half-maximal activity (AC50) was 0.794 µM (active).

Consider `COc1ccccc1N1CCN(CCN2C(=O)c3ccccc3C(C)(C)C2=O)CC1`, for which the “activity, negative = inhibition” value is 20.3% (inactive).

Consider `O=C(CNC(=O)Cc1ccccc1)NCC(=O)OCc1ccccc1` (PhAc-Gly-Gly-OBn), for which the “activity, negative = inhibition” value is 21.8% (inactive).

`O=C(CNC(=O)OCc1ccccc1)NCC(=O)N1CCCC1C(=O)OCc1ccccc1` (stereo not drawn) (Cbz-Gly-Gly-[ξP]-OBn): the “activity, negative = inhibition” value is -3.89% (inactive).

On to `Cc1ccccc1CS(=O)(=O)Cc1ccc(C(=O)NCc2cccnc2)o1`, for which the AC50 was 5.01 µM (active).

As for `NS(=O)(=O)c1ccc(NCc2cnc3ccccc3n2)cc1`, the activity, negative = inhibition is 1.39% [at 11.4 µM] (inactive).

Consider `c1ccc2c3c([nH]c2c1)[C@@H]1[C@H]2CC[C@H]([C@H]4CCCN[C@H]42)N1CC3`, for which the “activity, negative = inhibition” value was 10.6% [at 25.6 µM] (inactive).

Consider `Cc1c(C)n(C(=O)CN2CCC(C)CC2)c2ccccc12`, for which the “activity, negative = inhibition” value was 28.1% (inactive).

Consider `c1csc(CNc2ccnc(-c3ccoc3)n2)c1`, for which the activity, negative = inhibition is -25.1% [at 2.29 µM] (inactive).

As to `Cc1ccccc1-c1nccc(NCc2cccs2)n1`, the activity, negative = inhibition was -17.9% [at 2.29 µM] (inactive).

As to `CCCCCCCCCCCCCCC[C@@H](O)[C@@H](N)CO`, the “activity, negative = inhibition” value is -7.66% (inactive).

For `COc1ccc([C@H](O)c2ccccn2)cc1`, the activity, negative = inhibition is -12.5% [at 11.4 µM] (inactive).

In the case of `CCC(=O)Nc1ccccc1C(=O)OCC(=O)c1cccc2ccccc12`, the half-maximal activity concentration (AC50) is 2.24 µM (active).

On to `CCOC(=O)N1CCC(NC(=O)CCC(=O)N2CC(C)Oc3ccc(C)cc32)CC1` (stereo unspecified), for which the “activity, negative = inhibition” value is -19.7% (inactive).

For `N=C(N)S[C@H]1c2ccccc2-c2cc([N+](=O)[O-])ccc21`, the activity, negative = inhibition is -26% [at 11.4 µM] (inactive).

Consider `C#CCCCO/N=C1/[C@H]2O[C@@H]2[C@@H](O)[C@H]2[C@H]1CCn1c(=O)n([C@@H](CC)c3ccccc3)c(=O)n12`, for which the activity, negative = inhibition was 4.97% [at 11.4 µM] (inactive).

On to `O=[N+]([O-])/C=C\c1cc2ccccc2[nH]1`, for which the activity, negative = inhibition is 11.3% [at 11.4 µM] (inactive).

For the compound `CCC1CCCCN1Cc1cc(OC)c(O)c([N+](=O)[O-])c1` (stereo unspecified), the “activity, negative = inhibition” value is -0.234% (inactive).

On to `CCOC(=O)[C@]1(CC(=O)O)CCCC1=O`, for which the activity, negative = inhibition was -6.54% [at 11.4 µM] (inactive).

Take `Cc1n[nH]c(=O)n1-c1cccc(C(F)(F)F)c1`: the “activity, negative = inhibition” value is -26.8% (inactive).

Turning to `CCOCC(=O)Nc1c(C(=O)Nc2ccccc2OC)oc2ccccc12`, the AC50 result is “inactive”.

Turning to `NCCCCNCCCN`, the half-maximal activity concentration (AC50) result is “inactive and 12.6 µM (active)”.

Turning to `Cn1cccc1C(=O)N1CCC2(CCN(C(=O)Nc3ccccc3)CC2)CC1`, the “activity, negative = inhibition” value was 7.74% (inactive).

As for `CN(C(=O)c1c(O)c2ccccc2n(C)c1=O)c1ccccc1`, the AC50 entry is “inactive”.

On to `CCCN(CCC)C(=O)[C@@H](CCC(=O)O)NC(=O)c1ccccc1`, for which the AC50 entry was “inactive”.

For `c1ccc2cc(Sc3ncnc4c3oc3ccccc34)ccc2c1`, the half-maximal activity concentration (AC50) is 10 µM (active).

With `CCCCc1ccc2nc(NC(=O)OC)[nH]c2c1`, the AC50 entry is “inactive”.

As to `NC(=O)OCC(COC(N)=O)c1ccccc1`, the “activity, negative = inhibition” value is -4.82% (inactive).

Take `O=c1c(-c2ccc(Cl)cc2)[n+]([O-])c2ccccc2n1OCc1ccccn1`: the “activity, negative = inhibition” value is -25.4% (inactive).

In the case of `COC(=O)CNC(=O)/C=C/c1ccc(OC)cc1`, the “activity, negative = inhibition” value was -10.7% (inactive).

Consider `CC(C)[C@H](Sc1nc(N)nc2nc[nH]c12)C(=O)O`, for which the activity, negative = inhibition was 12.2% [at 11.4 µM] (inactive).
